# This excerpt belongs to a sample that is enriched for hits.
# ID4 binder – binders of human ID4 protein, primary screen, biochemical, small molecule microarray, single point; 31,000 compounds, 1.2% hits; calls only; Flag-ID4 binding, fluorescence F/B; AID 624137, 2012; call rule not given here;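 further: a binder raises fluorescence above local background on the spot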
# Target sequence (P47928 whole entry, looked up): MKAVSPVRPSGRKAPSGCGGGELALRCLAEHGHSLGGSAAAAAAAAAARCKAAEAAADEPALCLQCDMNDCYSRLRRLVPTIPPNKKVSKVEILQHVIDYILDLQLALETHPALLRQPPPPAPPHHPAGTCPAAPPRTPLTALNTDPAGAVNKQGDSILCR
# NOMO-1 viab – NOMO-1 AML cell viability reduction, primary screen, STK33 inhibitor project, CellTiter-Glo luminescence; NOMO-1 AML viability, 72 h; AID 2330, 2010; 37,000 compounds, 7.5% hits; inhibition, % (concentration not given with the values); in the data active means inhibition above about 80%
# p53 PUMA act – mutant p53 pathway re-activators, primary screen, cell-based, SW480, luciferase, single point, HTS; 28,000 compounds, 1.5% hits; AID 624151, 2012; activation, % at 9.98 µM; SW480 PUMA-promoter luciferase, p53 mutant reactivation; in the data active means activation above about 52%
# STK33 kin inh – STK33 kinase inhibitors, primary screen, biochemical, luminescence, ADP-Glo, MBP substrate. Serine/threonine-protein kinase 33 (Homo sapiens), Q9BYT3. inhibition, % at 12.5 µM. 27,000 compounds, 0.44% hits. AID 2322, 2010; in the data active means inhibition above about 20%
# Starred values were filed as active, the others as inactive; i = inactive; / = no result shown; + = active, no number.
SMILES,ID4 binder,NOMO-1 viab,p53 PUMA act,STK33 kin inh
C[C@H]1CN([C@@H](C)CO)C(=O)Cc2cc(NC(=O)Nc3ccccc3)ccc2O[C@@H]1CN(C)CC1CCCCC1,/,101*,/,3
Cc1oc2c(c1C(=O)NCCC(C)C)C(=O)c1ccccc1C2=O,/,140*,/,/
C[C@@H]1CN([C@H](C)CO)C(=O)Cc2cc(NC(=O)Nc3cccc4ccccc34)ccc2O[C@@H]1CN(C)CC1CCCCC1,/,87*,/,-1
Cc1noc(C)c1S(=O)(=O)N(C)C[C@@H]1Oc2c(NS(=O)(=O)c3ccccc3)cccc2C(=O)N([C@H](C)CO)C[C@@H]1C,/,2,/,/
COc1ccc(C(=O)Oc2c(S(=O)(=O)c3ccccc3)c(C)nn2-c2ccccc2)cc1,i,116*,-5,-3
Cc1ccc(S(=O)(=O)Nc2cccc3c2O[C@@H](CN(C)C(=O)Nc2ccc(F)cc2)[C@@H](C)CN([C@@H](C)CO)C3=O)cc1,/,31,/,/
O=C(CCSc1nc2ccccc2o1)N1CCOCC1,i,-11,38,3
CNC[C@@H]1Oc2c(NC(=O)c3cnccn3)cccc2C(=O)N([C@@H](C)CO)C[C@@H]1C,+,-10,6,/
COc1ccc(S(=O)(=O)N[C@H]2C=C[C@H](CC(=O)N3CCc4ccccc4C3)O[C@H]2CO)cc1,i,/,/,/
COc1ccc2c(c1)OCC(Cc1ccc(OC)c(O)c1)C2=O (stereo unspecified),/,109*,/,0
Cc1ccc(S(=O)(=O)N(C)C[C@@H]2Oc3c(NC(=O)NC4CCCCC4)cccc3C(=O)N([C@H](C)CO)C[C@@H]2C)cc1,/,91*,/,/
C[C@@H]1CN([C@@H](C)CO)C(=O)c2cc(C#CC3CCCCC3)cnc2O[C@@H]1CN(C)Cc1cccnc1,i,/,/,/
COc1ccccc1OCC(=O)Nc1cccc(-c2nnc(-c3ccccc3)o2)c1,i,-19,95*,15
COC(=O)c1cc(-c2ccccc2)sc1NC(=S)Nc1cn(C)nc1C,+,40,6,0
Cc1ccc(S(=O)(=O)N(C)C[C@@H]2Oc3ccc(NC(=O)Nc4ccc(C(F)(F)F)cc4)cc3C(=O)N([C@H](C)CO)C[C@@H]2C)cc1,/,115*,/,0
C/C=C/c1cnc2c(c1)C(=O)N([C@H](C)CO)C[C@@H](C)[C@@H](CN(C)Cc1ccc3c(c1)OCO3)O2,i,/,2,/
Cc1ccc(S(=O)(=O)Nc2cccc3c2O[C@H](CN(C)Cc2ccc(Cl)c(Cl)c2)[C@H](C)CN([C@@H](C)CO)C3=O)cc1,/,104*,/,/
C[C@@H]1CN([C@H](C)CO)C(=O)Cc2cc(NC(=O)CCN3CCOCC3)ccc2O[C@H]1CN(C)C(=O)Nc1ccc(C(F)(F)F)cc1,/,14,/,-1
O=C(c1ccc([N+](=O)[O-])cc1)N(Cc1cc2ccccc2[nH]c1=O)c1ccccc1,+,35,-36,5
C[C@@H]1CCCCO[C@@H](CN(C)Cc2ccc(C(=O)Nc3ccccc3N)cc2)[C@@H](C)CN([C@H](C)CO)C(=O)c2cc(NC(=O)c3ccncc3)ccc2O1,/,62,/,/
CCCOc1ccc2nc(NC(=O)OC)[nH]c2c1,/,104*,/,-1
COc1cccc(C(=O)Nc2ccc(NC(=O)C3CCCCC3C(=O)O)cc2)c1 (stereo unspecified),+,-14,-10,1
Cc1ccc2ccc(C(Nc3ccccn3)c3ccccc3Cl)c(O)c2n1 (stereo unspecified),i,106*,-58,1
C/C=C/c1cnc2c(c1)C(=O)N([C@H](C)CO)C[C@@H](C)[C@@H](CN(C)C(=O)c1cccc(F)c1)O2,i,/,/,/
COc1ccc(CCNC(=S)NCCc2ccccc2)cc1OC,/,13,/,/
CC/C=C\C/C=C\C/C=C\C/C=C\C/C=C\C/C=C\CCC(=O)O,i,6,-4,1

# Screens from PubChem BioAssay.
